Assay results reported in article PMC4053984, “DNA binding specificities of the long zinc-finger recombination protein PRDM9”.

biological target: PRDM9Cst (Mus musculus (CAST/EiJ)); test: competition EMSA; competition against biotin-labeled 75-bp Hlx1 B6 oligo; 10 mM Tris pH 7.5, 50 mM KCl, 1 mM DTT, 50 ng/ul poly(dI/dC), 0.05% NP-40, crude E. coli extract 3 ul in 20 ul; 1 h with unlabeled competitor, then 4 h with biotin-labeled 75-bp Hlx1; temperature not stated; high values mean tight binding; details: tags: N-terminal His tag (pBAD/HisB); dsDNA, one strand shown
Sequence (chain, as listed by the source): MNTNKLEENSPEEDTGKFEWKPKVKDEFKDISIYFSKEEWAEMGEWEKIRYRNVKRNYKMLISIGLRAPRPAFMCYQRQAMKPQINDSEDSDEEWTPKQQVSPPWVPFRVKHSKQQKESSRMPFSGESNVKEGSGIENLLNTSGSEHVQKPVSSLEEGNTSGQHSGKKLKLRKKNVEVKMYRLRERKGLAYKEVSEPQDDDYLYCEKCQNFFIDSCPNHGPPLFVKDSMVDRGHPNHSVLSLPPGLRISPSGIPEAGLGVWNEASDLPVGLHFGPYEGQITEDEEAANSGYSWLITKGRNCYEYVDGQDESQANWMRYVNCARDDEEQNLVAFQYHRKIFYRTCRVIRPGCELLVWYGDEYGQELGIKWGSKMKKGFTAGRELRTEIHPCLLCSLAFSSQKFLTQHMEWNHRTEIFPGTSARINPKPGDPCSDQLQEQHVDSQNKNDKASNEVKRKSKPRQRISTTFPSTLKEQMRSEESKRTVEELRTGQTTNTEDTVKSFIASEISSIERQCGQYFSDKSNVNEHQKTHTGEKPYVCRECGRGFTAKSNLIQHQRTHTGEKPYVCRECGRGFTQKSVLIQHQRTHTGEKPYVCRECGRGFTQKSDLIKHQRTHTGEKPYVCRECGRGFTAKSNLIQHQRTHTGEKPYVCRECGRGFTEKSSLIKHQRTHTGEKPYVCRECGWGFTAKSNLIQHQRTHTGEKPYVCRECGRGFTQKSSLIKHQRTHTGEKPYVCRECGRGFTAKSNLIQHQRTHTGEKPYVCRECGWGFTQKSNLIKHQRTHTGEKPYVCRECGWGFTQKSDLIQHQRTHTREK

Row | Sequence | binding signal
1 | ATAGTGTGCAGACTTGGACCCTACCCTTTCTTT | 0.1 Bmut (0 = wild type, -1 = scrambled)
2 | ATAGTGTGCAGACTTGGACCCTGCCCTTTATTT | 0.05 Bmut (0 = wild type, -1 = scrambled)
3 | ATAGTGTGCAGACTTGGACCCTGCCCTTTCTTT | 0 Bmut (0 = wild type, -1 = scrambled)
4 | ATAGTGTGCAGACTTGGACCCCGCCCTTTCTTT | -0.1 Bmut (0 = wild type, -1 = scrambled)
5 | ATTGTGTGCAGACTTGGACCCTGCCCTTTCTTT | -0.1 Bmut (0 = wild type, -1 = scrambled)
6 | ATAGTGTGCAGACTTGGGCCCTGCCCTTTCTTT | 0.3 Bmut (0 = wild type, -1 = scrambled)
7 | ATAGTGTGCAGACTTGGACCTTGCCCTTTCTTT | 0.06 Bmut (0 = wild type, -1 = scrambled)
8 | ATAGTGTGCAGACTTGGACCCTGCCCATTCTTT | 0.09 Bmut (0 = wild type, -1 = scrambled)
9 | ATAATGTGCAGACTTGGACCCTGCCCTTTCTTT | -0.4 Bmut (0 = wild type, -1 = scrambled)
10 | ATAGTGGGCAGACTTGGACCCTGCCCTTTCTTT | -0.7 Bmut (0 = wild type, -1 = scrambled)
11 | ATACTGTGCAGACTTGGACCCTGCCCTTTCTTT | -0.1 Bmut (0 = wild type, -1 = scrambled)
12 | ATAGTGTGCAGACTTGGACCCTGCCCGTTCTTT | 0.1 Bmut (0 = wild type, -1 = scrambled)
13 | ATAGTGTGCAGACTTGGACCCTGCCCTATCTTT | 0.13 Bmut (0 = wild type, -1 = scrambled)
14 | ATAGTGTGGAGACTTGGACCCTGCCCTTTCTTT | 0.1 Bmut (0 = wild type, -1 = scrambled)
15 | TTAGTGTGCAGACTTGGACCCTGCCCTTTCTTT | 0 Bmut (0 = wild type, -1 = scrambled)
16 | ATAGTGTGCAGACTTGTACCCTGCCCTTTCTTT | -0.8 Bmut (0 = wild type, -1 = scrambled)
17 | ATAGTGTGCAGACTTGGACCCTTCCCTTTCTTT | -0.3 Bmut (0 = wild type, -1 = scrambled)
18 | ATAGTGTGCAGACTTGGACCCTGCCCCTTCTTT | 0.19 Bmut (0 = wild type, -1 = scrambled)
19 | ATAGTGTGCAGACTTGGACCCTGCCTTTTCTTT | 0.15 Bmut (0 = wild type, -1 = scrambled)
20 | ATAGTGTGCAGACTTGGACCCTGCTCTTTCTTT | -0.2 Bmut (0 = wild type, -1 = scrambled)
21 | ATAGTCTGCAGACTTGGACCCTGCCCTTTCTTT | 0.1 Bmut (0 = wild type, -1 = scrambled)
22 | ATAGTGTGCAGACTTGGACGCTGCCCTTTCTTT | -0.1 Bmut (0 = wild type, -1 = scrambled)
23 | ATAGTGTGCAGACTTGGACCCTGCCCTTTCTCT | 0.13 Bmut (0 = wild type, -1 = scrambled)
24 | ATAGTGTGCAGACTTGGACCGTGCCCTTTCTTT | 0.06 Bmut (0 = wild type, -1 = scrambled)
25 | ATAGTGTGCAGACTTGGCCCCTGCCCTTTCTTT | -0.9 Bmut (0 = wild type, -1 = scrambled)
26 | ATAGTGTGCAGACTTCGACCCTGCCCTTTCTTT | -0.2 Bmut (0 = wild type, -1 = scrambled)
27 | ATAGTGTGCAGACTTGGACCCTGCCCTGTCTTT | 0.01 Bmut (0 = wild type, -1 = scrambled)
28 | ATAGTGTGCAGACTTGGACCCTGCCCTCTCTTT | -0.1 Bmut (0 = wild type, -1 = scrambled)
29 | ATAGTGTGCAGACTTGGATCCTGCCCTTTCTTT | -0.3 Bmut (0 = wild type, -1 = scrambled)
30 | AGAGTGTGCAGACTTGGACCCTGCCCTTTCTTT | -0.8 Bmut (0 = wild type, -1 = scrambled)
